Measured values published in PubChem BioAssay AID2315 (National Center for Advancing Translational Sciences (NCATS), 2010).
Several values for one entry are separate records, joined by “and”; a condition that tells them apart may be missing. Equal values may be shown once. The whole screen tested about 290,000 compounds, of which about 27,000 (9.3%) were called active. The entries come from a sample that favours actives as a whole. Unmarked numbers belong to inactive results. No stated cut-off is given here; in the data, active means inhibition mostly above about 28% (no sharp cut-off); inactive means mostly below about 43%.

Assay: A qHTS for Small Molecule Inhibitors of Shiga Toxin; further: 0% is about no effect
Details: Vero cells, Shiga toxin protein synthesis inhibition reporter; at 38.7 µM, hits give high values

SMILES	inhibition
CN(NS(=O)(=O)c1cccs1)c1ncc(C(F)(F)F)cc1Cl	-2.15%
Cc1ccc(SCc2c(C(=O)N/N=C/C3CC=CCC3)nnn2-c2nonc2N)cc1 (configuration not stated)	-9.77%
Cc1sc2ncn(CC(=O)NCCCC(=O)NCc3ccc(F)cc3)c(=O)c2c1C	-6.98%
CCOC(=O)C1(Cc2cccc(OC)c2)CCCN(C(=O)CCSC)C1 (configuration not stated)	81.2% (active)
O=C1CCNCCN1[C@H](CO)Cc1ccccc1	-8.58%
O=C(CSc1n[nH]c(-c2cccnc2)n1)Nc1ccc(Cl)cc1	-4.36%
Cc1ccc(C(C(=O)NC2CCCC2)N(Cc2ccco2)C(=O)CCC(=O)Nc2ccccn2)cc1 (configuration not stated)	-14.7%
O=S(=O)(NC1CCCC1)c1ccc(-n2cnnn2)cc1	-3.47%
CC(=O)OCCN(CCCn1c(-c2ccncc2)nc2ccccc21)c1nc(-c2ccc(C)cc2)cs1	-1.86%
O=C(N/N=C/C=C/c1ccco1)c1cccs1	104% (active)
COC(=O)Nc1nc2ccc(Sc3ccccc3)cc2[nH]1	76.6% (active)
COC(=O)C1(C)CC1(c1ccccc1)c1ccccc1 (configuration not stated)	-7.31%
CN1CCN(Cc2c(C(=O)N3CCc4ccccc4C3)nc3ccc(Cl)cn23)CC1	-6.16%
Cc1noc(C)c1COc1cccc(C(=O)Nc2cccnc2)c1	-6.89%
Cc1cccc(C(=O)Nc2ccccc2N2CCN(c3ccc(F)cc3)CC2)c1	-3.83%
Cc1c(C)c2ccc(OCC(=O)N3CCN(c4cccc(Cl)c4)CC3)cc2oc1=O	-20.7%
CCOc1ccc2c(c1)c(=O)c(S(=O)(=O)c1ccc(C)cc1)cn2CC	-4.36%
COc1cccc(-c2nc3ccc(N4CCN(C)CC4)cc3[nH]2)c1	-25.4%
O=C(NCCc1ccccc1)c1ccc2c(c1)N(Cc1ccccc1)CCS2	59.8% (active)
C=C(C)C(=O)O[C@H]1C/C(C)=C\C(=O)/C=C(\C)[C@H](O)[C@@H]2OC(=O)C(=C)[C@@H]21	60% (active)
CCc1ccc(-c2nnn(Cc3nn[nH]n3)n2)cc1	-3.04%
CCN1C(=S)N[C@@H](CCc2ccccc2)[C@H](C(=O)OC)[C@H]1C	-2.85% and 15.7%
CCn1c2ccccc2c2cc(NC(=O)C/C(C)=N/NC(=O)c3ccccc3N)ccc21	131% (active)

SMILES	inhibition
O=C(Cn1nc([N+](=O)[O-])nc1Br)NC1CCCCC1	-1.71%
COc1ccc(OC)c(-c2csc(NC(=O)C3=NNC(=O)CC3)n2)c1	-5.75%
O=C(O)CCC(=O)N(Cc1ccccc1)Cc1ccccc1	-10.9%
CC/C(C)=N/Nc1nc2sc3c(c2c(=O)[nH]1)CC(C)(C)OC3	42.5% (active)
Cn1c(=O)c2c(nc(NCCNC(=O)c3ccco3)n2Cc2ccccc2F)n(C)c1=O	-9.7%
Cn1c(CO)cnc1SCc1ccccc1	65.8% (active)
COc1ccc(CNC(=O)C2CC(c3ccc(C(F)(F)F)cc3)=NO2)cc1 (configuration not stated)	-4.35%
CC(=O)c1sc(NC(=O)CCCOc2ccccc2C)nc1C	-15.8%
COc1cc(C2CC(=O)c3cnc(NC(C)=O)nc3C2)cc(OC)c1OC (configuration not stated)	21.5%
Cc1ccc(-c2cc(N)on2)cc1	108% (active)
CCN(CC)S(=O)(=O)c1ccc(N2CCOCC2)c(NC(=O)C2COc3ccccc3O2)c1 (configuration not stated)	4.87%
CC(NC(=O)C1CCCN(S(=O)(=O)c2ccc(-n3cnnn3)cc2)C1)c1ccc(F)cc1 (configuration not stated)	-5.87%
CCN(CC)S(=O)(=O)c1ccc(N2CCCC2)c(NS(=O)(=O)c2cccs2)c1	21%
Cc1ccc2nc3c(cc(C(=O)NCCc4ccccc4)c(=N)n3CC3CCCO3)c(=O)n2c1 (configuration not stated)	-3.67%
Cc1ccc(F)cc1NC(=O)c1ccc2c(c1)OCO2	43.8% (active)
Cc1ccc(NC(=O)Cn2nc(C)c3ccccc3c2=O)c(C)c1	10.2%
CCC(C)[C@H]1COCCS(=O)(=O)N1Cc1ccc(C)cc1 (some centres not stated)	-2.97%
O=C(COc1cc2oc(=O)c3c(c2cc1Cl)CCC3)NCCCN1CCOCC1	-7.49%
Cc1cccc(C(=O)NNC(=O)CSc2nnc(C(C)C)n2C)c1	-2.77%
COC(=O)c1[nH]c2ccccc2c1NC(=O)CN1CCCc2ccccc21	25.1%
Cc1oc2c(F)c(F)c(F)c(F)c2c1S(=O)(=O)Nc1cccc(C(F)(F)F)c1	-4.67%
COCCN1C(=O)C(=O)/C(=C(/O)c2ccc(S(=O)(=O)N3CCCCC3)cc2)C1c1ccc(OC)c(OC)c1 (configuration not stated)	11%
Cc1cccc(N(C(=O)c2csnn2)C(C(=O)NCc2ccccc2)c2ccncc2)c1 (configuration not stated)	-9.04%

SMILES	inhibition
NC(=O)C1CCN(C(=O)/C(=C/c2ccco2)NC(=O)c2ccccc2)CC1	-19%
COC(=O)c1cccc(C(=O)N2CCCC(Nc3ccc4c(c3)OCCO4)C2)c1 (configuration not stated)	2.25%
CCOC(=O)C1CCN(S(=O)(=O)c2ccc3c(c2)N(C(C)=O)CCO3)CC1	15.1%
CCc1[nH]nc(C(=O)N2CCCC(CO)(Cc3ccc(F)cc3F)C2)c1C (configuration not stated)	-13.8%
COC(=O)c1sccc1NC(=S)Nc1ccc(C)cc1	39.9% (active)
O=C(Cn1ccc2cc(S(=O)(=O)N3CCCC3)ccc21)NCc1ccccc1	-6.39%
CN1CCN(Cc2nc3cc(NC(=O)COc4ccc([N+](=O)[O-])cc4)ccc3n2C)CC1	-2.13%
CC(C)(C)C1CCC(=NNC(=O)c2ccc(Br)o2)CC1 (configuration not stated)	50.9% (active)
COc1ccc(-c2cc(C(=O)N3CCN(Cc4ccc5c(c4)OCO5)CC3)on2)cc1OC	-5.83%
COc1ccc(C2CC(c3cccs3)=NN2C(=O)CSc2nnc(N)s2)cc1OC (configuration not stated)	-6.81%
Cc1ccc2c(CSc3nncs3)cc(=O)oc2c1	120% (active)
CCOc1ccccc1OCCCNCc1ccccc1	8.72%
COc1ccc(S(=O)(=O)c2c[nH]c(=S)[nH]c2=O)cc1Cl	-4.21%
O=C(Nc1ccc(Cl)cn1)c1cnn2cccnc12	85.1% (active)
COc1cccc(/C=C2\Sc3ccc(C(=O)NCC4CCCO4)cc3N(C)C2=O)c1 (configuration not stated)	11.4%
COc1ccc(N(CC(=O)N2CCOCC2)S(=O)(=O)c2ccccc2)cc1Cl	-9.7%
Cc1ccc(S(=O)(=O)Nc2nc(N)n(-c3ccccc3)n2)cc1	-9.63%
COc1ccc(Br)cc1C(=O)Nc1cccc(C)c1C	26.5%
O=C1c2ccccc2C(=O)N1CCCc1nc(-c2ccccc2)no1	8.99%
CC(O)C(NS(=O)(=O)c1ccc(Cl)cc1)C(=O)OCc1cc([N+](=O)[O-])cc2c1OCOC2 (configuration not stated)	-12.1%
NC(=O)C1CCN(C(=O)CC2C(=O)NCCN2Cc2cccc(Oc3ccccc3)c2)CC1 (configuration not stated)	-10.2%
COC(=O)c1ccc(CSc2nncn2N)cc1	26.1%
CCCC(C)c1nnc(NC(=O)C2CC(=O)N(c3ccc(OCC)cc3)C2)s1 (configuration not stated)	-3.18%

SMILES	inhibition
CCCCNC(=O)c1ccccc1NC(=O)C1=C(C)OCCS1	1.7%
CCn1nccc1C(=O)Nc1ccc(S(=O)(=O)NC23CC4CC(CC(C4)C2)C3)cc1	-9.86%
CCOC(=O)c1csc(CCNC(=O)c2oc3c(Cl)cc(C)cc3c2C)n1	43.9%
COCC1CCN(C(=O)CCc2nnc(C3(c4ccc(Cl)cc4)CCC3)o2)C1 (configuration not stated)	59.4% (active)
CC1C(=O)Nc2ccccc2N1C(=O)c1ccc(F)cc1F (configuration not stated)	26.5%
O=c1[nH]c(SCc2ccccc2)nnc1-c1ccccc1	36.4% (active)
Cc1cc(Cl)c(S(=O)(=O)N(C)C)cc1OCC(N)=O	9.4%
COc1ccc(CC(=O)Nc2cc(S(=O)(=O)N3CCCCC3)ccc2N2CCN(C)CC2)cc1	2.85%
Cc1c(C(=O)Nc2ccccc2)sc2nc3n(c(=O)c12)CCCCC3	95.7% (active)
O=[N+]([O-])c1ccc2oc(-c3cccc(O)c3)nc2c1	47.7% (active)
Cc1ccc2[nH]c(=O)c(CN(C)S(=O)(=O)c3cccc4nonc34)cc2c1	-4.87%
O=C(CN1CCOC1=O)N1CCCC(Nc2ccc(F)c(F)c2)C1 (configuration not stated)	13.5%
O=C(CN1CCc2cc3c(cc2C1)OCCCO3)Nc1ccccc1	18.6%
CN(C)c1ccc(C(CNC(=O)c2ccc(F)cc2)c2c[nH]c3ccccc23)cc1 (configuration not stated)	5.91%
O=C(NCCS(=O)(=O)N1CCN(c2ccccc2F)CC1)c1ccc(Br)o1	-0.576%
CC(=O)N(Cc1cc(=O)[nH]c2ccccc12)c1ccc(C)cc1C	-8.12%
Cc1ccc2sc(N(CCN(C)C)C(=O)/C=C/c3cccs3)nc2c1C	-3.15%
Cc1nn(-c2ccccc2)c(NC(=O)c2cccs2)c(-c2ccc(Cl)cc2)c1=O	7.45%
COc1ccccc1NC(=O)C1CCN(C(=O)c2ccc(C(C)(C)C)cc2)CC1	18.1%
O=C(Cc1ccc(Cl)cc1)NC1CCS(=O)(=O)C1 (configuration not stated)	1.56%
COc1ccccc1-c1noc(CSc2nc(C)cc(=O)[nH]2)n1	-3.44%
CCOC(=O)COn1c(=O)c(-c2ccc(OCC)cc2)[n+]([O-])c2ccccc21	44.1%
Cc1ccc(NC(=O)CCN2C(=O)c3ccccc3C2=O)cc1C	7.31%
